Screening data: PubChem, Sanford-Burnham Center for Chemical Genomics
Only some compounds are listed: those with a hit (about 31% of all), similar ones and a draw of the others.
PLAP act: activators of human placental alkaline phosphatase; P05187; purified PLAP enzyme, luminescent substrate read-out; active compounds read high; activation fold at 20 µM; hit rate 1.2% among 96,000; in the data active means activation fold above about 2
CYP2C9 activ: CYP2C9 (human) activation; activation factor at 5 µM; AID 1024; hit rate 1.4% among 96,000; recombinant CYP2C9, luciferin-H conversion, luminescence; active compounds read high; factor 1 = untreated enzyme, 0 = blocked; P11712;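 active means activation factor of 2 or more for CYP2C9 at a 5 µM dose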
Target sequence (P11712 whole entry, looked up): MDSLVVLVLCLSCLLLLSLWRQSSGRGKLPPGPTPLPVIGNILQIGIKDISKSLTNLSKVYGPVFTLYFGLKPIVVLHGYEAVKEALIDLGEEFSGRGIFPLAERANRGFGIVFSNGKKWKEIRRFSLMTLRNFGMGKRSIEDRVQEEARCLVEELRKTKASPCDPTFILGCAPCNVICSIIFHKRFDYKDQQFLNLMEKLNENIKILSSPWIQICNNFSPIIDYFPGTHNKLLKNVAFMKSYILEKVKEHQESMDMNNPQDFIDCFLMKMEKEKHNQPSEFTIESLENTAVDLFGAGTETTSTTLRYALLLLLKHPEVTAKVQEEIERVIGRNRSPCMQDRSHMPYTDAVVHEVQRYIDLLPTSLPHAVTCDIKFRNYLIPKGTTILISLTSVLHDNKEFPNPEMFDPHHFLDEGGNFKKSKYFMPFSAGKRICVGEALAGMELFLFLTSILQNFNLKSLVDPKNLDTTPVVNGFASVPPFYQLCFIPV
CYP2C19 inh: inhibitors of human CYP2C19; inhibition, % at 5 µM; hit rate 21% among 96,000; CYP2C19 Supersomes, luciferin-H EGE luminescence, 30 min; P33261; AID 778;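 active means CYP2C19 inhibition above a set limit at 5 µM in the primary screen, cut at about 50% in these data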
CYP2C19 act: increases human CYP2C19 enzyme activity | P33261 | recombinant CYP2C19, luciferin-H EGE luminescence; active compounds read high; 0 = fully inhibited enzyme, 1 = untreated enzyme | activation factor at 5 µM | 96,000 tested, under 10 active | AID 1025;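 active means activation factor of at least 2 at 5 µM in the primary screen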
CYP2C9 inhib: inhibitors of human CYP2C9. CYP2C9 Supersomes, luciferin-H conversion, luminescence. inhibition, % at 5 µM. hit rate 20% among 96,000. AID 777;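 active means blocking of liver enzyme CYP2C9 beyond about 50% at 5 µM, limit read from the data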
Of the large screens only hits and unclear results are named; the others gave an inactive call.

O=C(Nc1c(C(=O)NCc2ccco2)cnn1-c1ccccc1)c1ccc(F)cc1	none
O=C(Cn1ncc2c(=O)oc3ccccc3c21)NCC1CCCO1 (stereo unspecified)	none
O=C(c1cccn2c(=O)c3cc(Cl)ccc3nc12)N1CCOCC1	none
CCN(CC)CCN1C(=O)c2ccccc2NC1c1ccc(C)cc1 (stereo unspecified)	none
O=C(Nc1ccc(S(=O)(=O)NCc2ccccc2)cc1)Nc1ccc2c(c1)OCO2	none
O=S(=O)(Nc1cc(Cl)ccn1)c1ccc(Cl)cc1	CYP2C9 inhib 74
O=c1c2cc(N3CCOCC3)ccc2[nH]c(=S)n1CCCN1CCN(c2ccccc2F)CC1	none
CC(=O)Nc1nc(-c2cccs2)cs1	CYP2C9 inhib 54.0
CCOC(=O)c1oc2c(c1C)/C(=N/O)CCC2	none
COc1ccccc1OCc1nnc(SCC(=O)N2CCCCC2)n1-c1ccccc1	CYP2C19 inh 70.9
C/C=C/c1ccc(OCCn2cncn2)c(OC)c1	CYP2C19 inh 64.9
O=C(NCC1CCCO1)C1c2ccccc2C(=O)N1Cc1ccc2c(c1)OCO2 (stereo unspecified)	none
COC(=O)c1cc2sccc2n1CC(=O)N1CCCc2ccccc21	CYP2C19 inh 83, CYP2C9 inhib 69
COC(=O)c1c(CSc2cccc(C)c2)noc1C(=O)NCc1ccco1	CYP2C19 inh 82, CYP2C9 inhib 78
O=C(Cn1c(C(=O)NCc2ccco2)cc2sccc21)c1ccccc1	none
COc1ccc(OC)c(C2CC(=O)C(C)C(c3cc(OC)ccc3OC)N2)c1 (stereo unspecified)	CYP2C9 inhib 76
CSc1ccccc1NS(=O)(=O)c1ccccc1	CYP2C9 activ 4.6, CYP2C19 inh 87
CC(C)C(=O)N(Cc1ccc2c(c1)OCO2)Cc1ccccn1	CYP2C19 inh 76
N#CCCN(Cc1cccnc1)S(=O)(=O)c1ccc(S(=O)(=O)NC2CCCCC2)cc1	CYP2C19 inh 59
CCn1c(SCC(=O)N2CCCCC2)nc2c(c1=O)SC(C)C2 (stereo unspecified)	CYP2C9 inhib 68.8
Cc1csc(N(C(=O)c2cccc(S(=O)(=O)N(C)C)c2)c2ccccc2)n1	none
CCN(CC)c1ccc(C2C(C(=O)OCCOC)=C(C)NC3=C2C(=O)CCC3)cc1 (stereo unspecified)	none
Cc1ccc(NCc2nnc(SCC(=O)Nc3ncc(C)s3)n2Cc2ccco2)c(C)c1	none
Cc1cccc(OCCCC(=O)NC(C)C)c1	none
C/C(=N\NS(=O)(=O)c1ccc(Cl)c([N+](=O)[O-])c1)c1cc2ccccc2o1	CYP2C19 inh 96.8, CYP2C9 inhib 99.8
CC(CNS(=O)(=O)c1cc(Cl)ccc1Cl)CN(C)C (stereo unspecified)	none
O=C1CCc2cc(S(=O)(=O)NC(Cc3ccccc3)C(=O)NC3CCCC3)ccc2N1 (stereo unspecified)	none
C(=N\N1CCN(Cc2cccc3ccccc23)CC1)/c1cccnc1	none
CCN(CC)S(=O)(=O)c1cccc(-c2nnc(-c3ccc(C)cc3)o2)c1	none
Nc1cccc(Cl)c1N1CCOCC1	none
CCOC(=O)CCc1nc2ccccc2[nH]c1=O	none
N#CC1(Cc2ccc([N+](=O)[O-])cc2)c2ccccc2C=CN1C(=O)c1ccccc1 (stereo unspecified)	CYP2C19 inh 68, CYP2C9 inhib 68
CCOC(=O)C(C)Oc1cccc2c(=O)n(CC(=O)N3CCN(C(=O)OCC)CC3)ccc12 (stereo unspecified)	none
COc1cc(C=O)ccc1OCCCOc1ccccc1C(=O)O	none
c1ccc(Cc2nnc3sc(-c4ccco4)nn23)cc1	CYP2C19 inh 90.9
CCc1cccc(C)c1NC(=O)CN1C(=O)c2ccccc2S1(=O)=O	CYP2C19 inh 77.1
CCC(=O)Oc1ccc(-c2nc(-c3cccnc3)no2)cc1	CYP2C19 inh 67.8, CYP2C9 inhib 69.5
CC(=O)c1cccc(NC(=O)CCS(=O)(=O)c2cccc3nsnc23)c1	none
Cc1ccc(N2CN=C(c3ccccc3)NC2=S)cc1	CYP2C19 inh 99, CYP2C9 inhib 76
OCCNCC(O)Cn1ccc2ccccc21 (stereo unspecified)	none
Cc1ccccc1-n1ccnc1SCC(=O)O	none
CC(O)c1ccc2c(c1)OCCOCCN(C)CCOCCO2 (stereo unspecified)	none
CCCSc1nc(C)c(CC(=O)O)c(=O)[nH]1	none
Cc1ccc(NC(=O)Cc2nc(CSc3nnc(-c4ccc5c(c4)OCO5)o3)cs2)cc1	CYP2C19 inh 61
O=C(NCC(c1cccnc1)N1CCN(c2ccc(F)cc2)CC1)c1cccc(Cl)c1 (stereo unspecified)	CYP2C9 inhib 52
CCOC(=O)C1=C(C)NC2=C(C(=O)CCC2)C1c1ccsc1 (stereo unspecified)	CYP2C19 inh 53.0
CCOc1ccc2nc(SC(C)C(N)=O)[nH]c2c1 (stereo unspecified)	none
CCN1CC2=C(OC(N)=C(C#N)C2c2cccs2)/C(=C\c2cccs2)C1 (stereo unspecified)	none
CCN(CC)CCn1nc(C)nc1-c1ccccc1O	PLAP act 2.3, CYP2C19 inh 88.3
CC1CCCN(c2nc3c(c(=O)[nH]c(=O)n3C)n2CCSc2nc3ccccc3o2)C1 (stereo unspecified)	none
COc1ccc(C)cc1NC(=O)CN(c1ccccc1F)S(C)(=O)=O	CYP2C9 inhib 52
OCCSc1nncn1/N=C/c1c[nH]c2ccccc12	none
Cc1onc(-c2c(F)cccc2Cl)c1C(=O)OCC(=O)Nc1c(C)n(C)n(-c2ccccc2)c1=O	none
CCSc1nnc(N(CCC#N)CCC#N)s1	none
Cc1ccc(-c2cc(C(F)F)nc(N3CCC(C)CC3)n2)cc1	CYP2C9 inhib 54.7
Cc1sc2ncn(CC(=O)OC(C)C(=O)NC(C)(C)C)c(=O)c2c1C (stereo unspecified)	CYP2C19 inh 67
O=C(CSC1=NCCS1)Nc1cccc2ccccc12	none
CN(C)S(=O)(=O)c1cc(S(=O)(=O)N(C)C)c(Cl)cc1N	none
O=S(=O)(c1ccc2c(c1)OCCO2)N(Cc1ccc(F)cc1)Cc1nnc(-c2cccs2)o1	CYP2C9 inhib 87
COc1ccccc1CO/N=C/c1cccn1-c1nccc(N(C)C)c1C#N	CYP2C19 inh 98.9, CYP2C9 inhib 90.7
O=C(c1ccc(S(=O)(=O)NCC2CCCO2)cc1)N1CCc2ccccc21 (stereo unspecified)	none
COC(=O)c1ccccc1NS(=O)(=O)c1ccc(O)c(C(=O)O)c1	CYP2C9 inhib 91
CCCOC(=O)C1=C(C)NC2=C(C(=O)CCC2)C1c1cc(OC)ccc1OC (stereo unspecified)	CYP2C19 inh 66.7, CYP2C9 inhib 77.7
Cc1ccccc1NC(=O)c1ccc(C)c(S(=O)(=O)Nc2ccccn2)c1	none
Cn1ncc([N+](=O)[O-])c1C(=O)Nc1ccc(-c2nc3ccccc3[nH]2)cc1	CYP2C19 inh 62
